In PubChem BioAssay AID1159580 (chemical genetic matrix, 2015):
The campaign covered roughly 5,500 compounds. About 2,000 (36%) were called active. Not shown: some 18% with an inconclusive outcome. No stated cut-off is given here; in the data, active means normalized growth mostly below about 0.91 (no sharp cut-off); inconclusive means no clear call, values can overlap the other calls; inactive means mostly above about 0.92. The list shows a part of the results.

Assay: chemical genetic growth profiling, strain panel (AID 1159580);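 further: tested at 20 µM; growth read once vehicle control cultures reached saturation at 30 °C; 1 = growth at the plate median or of vehicle wells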
Details: S. cerevisiae deletion strains, growth OD

Measured: normalized growth

CC(=O)Oc1ccccc1C(=O)O
inactive: locus YAL021C, strain ccr4, stronger effect = lower value 0.993 | locus YAL026C, strain drs2, stronger effect = lower value 1 | locus YAL030W, strain snc1, stronger effect = lower value 1 | locus YAL040C, strain CLN3, stronger effect = lower value 0.996 | locus YBL061C, strain skt5, stronger effect = lower value 0.989 | locus YBR009C, strain hhf1, stronger effect = lower value 1.03 | locus YBR023C, strain chs3, stronger effect = lower value 1 | locus YBR171W, strain sec66, stronger effect = lower value 0.985 | locus YBR231C, strain swc5, stronger effect = lower value 1.01 | locus YBR279W, strain paf1, stronger effect = lower value 0.992 | locus YCL011C, strain gbp2, stronger effect = lower value 1 | locus YCL016C, strain dcc1, stronger effect = lower value 0.983 | locus YCL061C, strain MRC1 (second series), stronger effect = lower value 1 | locus YCL069W, strain vba3, stronger effect = lower value 1 | locus YCR088W, strain abp1, stronger effect = lower value 0.989 | locus YDL005C, strain med2, stronger effect = lower value 0.985 | locus YDL040C, strain nat1, stronger effect = lower value 0.996 | locus YDR001C, strain nth1, stronger effect = lower value 0.995 | locus YDR069C, strain doa4, stronger effect = lower value 1.01 | locus YDR137W, strain rgp1, stronger effect = lower value 1 | locus YDR150W, strain NUM1, stronger effect = lower value 0.992 | locus YDR159W, strain sac3, stronger effect = lower value 0.938 | locus YDR195W, strain ref2 1 | locus YDR297W, strain sur2, stronger effect = lower value 1.01 | locus YDR334W, strain swr1, stronger effect = lower value 0.991 | locus YDR335W, strain msn5, stronger effect = lower value 1.03 | locus YDR392W, strain spt3, stronger effect = lower value 0.906 | locus YEL003W, strain gim4, stronger effect = lower value 1.01 | locus YEL037C, strain rad23, stronger effect = lower value 0.998 | locus YEL061C, strain CIN8 (second series), stronger effect = lower value 0.996 | locus YER002W, strain NOP16, stronger effect = lower value 0.988 | locus YER015W, strain faa2, stronger effect = lower value 1.01 | locus YER016W, strain bim1, stronger effect = lower value 0.977 | locus YER111C, strain swi4, stronger effect = lower value 0.985 | locus YER155C, strain BEM2 (second series), stronger effect = lower value 0.996 | locus YFR010W, strain ubp6, stronger effect = lower value 1.09 | locus YGL167C, strain pmr1, stronger effect = lower value 1 | locus YGL173C, strain kem1, stronger effect = lower value 1 | locus YGL227W, strain vid30, stronger effect = lower value 0.989 | locus YGL240W, strain doc1, stronger effect = lower value 1 | locus YGL253W, strain hxk2, stronger effect = lower value 1.03 | locus YHR013C, strain ard1, stronger effect = lower value 0.969 | locus YHR027C, strain rpn1, stronger effect = lower value 1.02 | locus YHR030C, strain SLT2, stronger effect = lower value 1.03 | locus YHR079C, strain IRE1, stronger effect = lower value 1.04 | locus YHR142W, strain chs7, stronger effect = lower value 1.01 | locus YJL092W, strain hpr5, stronger effect = lower value 1 | locus YJL095W, strain BCK1 (second series), stronger effect = lower value 0.989 | locus YJL095W, strain BCK1, stronger effect = lower value 1.05 | locus YJL115W, strain asf1, stronger effect = lower value 0.988 | locus YJL129C, strain trk1, stronger effect = lower value 0.995 | locus YJL154C, strain vps35, stronger effect = lower value 0.989 | locus YJL164C, strain tpk1, stronger effect = lower value 0.999 | locus YJL166W, strain qcr8, stronger effect = lower value 1.01 | locus YJL187C, strain SWE1, stronger effect = lower value 0.987 | locus YJR066W, strain TOR1, stronger effect = lower value 0.978 | locus YKL160W, strain elf1, stronger effect = lower value 0.971 | locus YKR026C, strain gcn3, stronger effect = lower value 0.994 | locus YKR091W, strain srl3, stronger effect = lower value 1 | locus YLL001W, strain dnm1, stronger effect = lower value 0.974 | locus YLL026W, stronger effect = lower value 0.992 | locus YLL041C, strain sdh2, stronger effect = lower value 0.983 | locus YLR027C, strain aat2, stronger effect = lower value 1.01 | locus YLR113W, strain HOG1, stronger effect = lower value 1.01 | locus YLR221C, strain rsa3, stronger effect = lower value 0.996 | locus YLR258W, strain gsy2, stronger effect = lower value 0.997 | locus YLR262C, strain YPT6 (second series), stronger effect = lower value 0.984 | locus YLR320W, strain mms22, stronger effect = lower value 0.975 | locus YLR342W, strain FKS1, stronger effect = lower value 0.997 | locus YLR357W, strain rsc2, stronger effect = lower value 0.964 | locus YLR370C, strain arc18, stronger effect = lower value 1 | locus YLR384C, strain iki3, stronger effect = lower value 0.971 | locus YML120C, strain ndi1, stronger effect = lower value 1.02 | locus YMR058W, strain fet3, stronger effect = lower value 1 | locus YMR125W, strain sto1, stronger effect = lower value 0.997 | locus YMR129W, stronger effect = lower value 0.985 | locus YMR205C, strain PFK2, stronger effect = lower value 1.02 | locus YMR231W, strain pep5, stronger effect = lower value 0.994 | locus YNL071W, strain lat1, stronger effect = lower value 0.998 | locus YNL153C, strain GIM3, stronger effect = lower value 0.994 | locus YNL175C, strain NOP13, stronger effect = lower value 0.989 | locus YNL183C, strain NPR1, stronger effect = lower value 0.997 | locus YNL197C, strain WHI3, stronger effect = lower value 0.995 | locus YNL209W, strain ssb2, stronger effect = lower value 1.02 | locus YNL224C, strain SQS1, stronger effect = lower value 0.988 | locus YNL248C, strain rpa49, stronger effect = lower value 0.956 | locus YNL322C, strain KRE1 (second series), stronger effect = lower value 0.966 | locus YNR049C, strain mso1, stronger effect = lower value 1 | locus YOR001W, strain rrp6, stronger effect = lower value 1.02 | locus YOR070C, strain gyp1, stronger effect = lower value 0.998 | locus YOR080W, strain dia2, stronger effect = lower value 1 | locus YOR083W, strain WHI5 (second series), stronger effect = lower value 1.01 | locus YOR083W, strain WHI5, stronger effect = lower value 0.929 | locus YOR106W, strain vam3, stronger effect = lower value 0.994 | locus YOR231W, strain MKK1, stronger effect = lower value 1.06 | locus YOR265W, strain rbl2, stronger effect = lower value 1.02 | locus YOR270C, strain vph1, stronger effect = lower value 1.04 | locus YOR290C, strain snf2, stronger effect = lower value 0.989 | locus YPL051W, strain arl3, stronger effect = lower value 1 | locus YPL055C, strain LGE1, stronger effect = lower value 0.969 | locus YPL078C, strain atp4, stronger effect = lower value 0.984 | locus YPL106C, strain sse1, stronger effect = lower value 0.976 | locus YPL240C, strain hsp82, stronger effect = lower value 1 | locus YPL241C, strain CIN2, stronger effect = lower value 0.999 | locus YPL256C, strain CLN2, stronger effect = lower value 1.03
